Columns and labels:
Test in all cases: PBM binding z-score (relative to random genomic background probes); higher = stronger binding; sequences stand for … in GC…GCGATTGACAGCGTAGAATGAAGG
[1] = tested on: RARb homodimer (NR concentration 270 nM)
In short: (§1)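 Regression normalization was applied to scanned fluorescence from custom Agilent 4×180K protein-binding microarrays. Before scanning, arrays were incubated 1 h with ligand-free nuclear receptor dimers, and binding was detected with antibodies against each partner (one per run). Binding z-scores use the random background probes as reference.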

[2] = tested on: RARg:RXRa (NR concentration 270 nM, RXRa partner concentration 90 nM)
In short: as §1

[3] = tested on: RARg homodimer (NR concentration 270 nM)
In short: as §1

[4] = tested on: RXRa DBDmut IVT, anti-RXR (DBD mutation: RXRa K156A/R161A, NR concentration 90 nM)
In short: as §1

[5] = tested on: RXRa homodimer (NR concentration 180 nM)
In short: as §1

[6] = tested on: THRa:RXRa (NR concentration 90 nM, RXRa partner concentration 90 nM)
In short: as §1

[7] = tested on: THRa homodimer (NR concentration 90 nM)
In short: as §1

[8] = tested on: VDR homodimer (NR concentration 270 nM)
In short: as §1

Sequence | PBM binding z-score [1] | PBM binding z-score [2] | PBM binding z-score [3] | PBM binding z-score [4] | PBM binding z-score [5] | PBM binding z-score [6] | PBM binding z-score [7] | PBM binding z-score [8]
CTCTAAAGGTCGTGCTCAGGTGAGTATACCAAAC | 2.96 | 5.08 | 3.88 | 2.33 | 4.64 | 4.37 | 1.31 | 1.37
CAAACTAGGTCACGGAAGGTCAAAGTCGAATGAC | 5.47 | 7.13 | 7.4 | 2.45 | 7.3 | 5.24 | 2.79 | 3.53
GTACCAAGGTGAATAGGTCGTTAATGAGTAGGCG | 1.88 | 2.4 | 1.37 | -0.112 | 1.7 | 1.7 | 0.636 | 0.459
ACTATTAGTTGACTTAGGGCAACCGTTACGACGC | 1.34 | 0.618 | 0.892 | 1.01 | 0.622 | 1.53 | 0.619 | 0.195
GCAGACAGGTGCAACGCAGGTAACTCAGGGTGGC | -0.431 | -0.314 | -0.365 | 0.123 | 0.00957 | 2.13 | -0.805 | -0.15
CCTGGTTGGTCAAGGTCACACACGCTATAGGTAC | 4.45 | 4.58 | 4.71 | 1.46 | 4.69 | 4.36 | 4.54 | 3.51
CAAACTAGGTCATCCAGGACAGTGAATACATTGA | 3.12 | 4.15 | 4.93 | 2.37 | 3.09 | 3.76 | 2.38 | 2.21
GCGACTGGGGGATCAGCAGGTTACCATAACTTAA | 0.909 | 0.837 | 0.34 | 0.58 | 1 | 1.67 | 0.806 | 0.0827
AGAATGAGGTTATACGTACATCAGGGAAGAAAGT | 0.803 | 1.95 | 1.32 | 1.73 | 2.32 | 2.13 | 0.372 | 1.22
GCAACGAGGGCAAAGTTGATAGCATCTGTCGACG | 0.991 | 1.89 | 1.57 | 2.62 | 1.81 | 1.19 | -0.191 | 1.21
CCTAGGAGGACAACAGGAGGTCAGAGCTGCCAGA | 3.64 | 3.49 | 3.47 | 0.503 | 2.25 | 2.82 | 1.1 | 1.4
TCGAGTAGGTTACCAATGGGGCAATCAGCTTTCT | 0.687 | 1.67 | 0.463 | 0.325 | 0.707 | 0.302 | -0.774 | -0.712
CCTACTGGGCCACGAAAGGTCATAGATTCAGTGA | 4.58 | 4.73 | 4.53 | -0.0363 | 4.95 | 3.84 | 0.901 | 1.31
GGAACGAGGGCAAGTTTATAGCAGAGTTTGATGG | 1.78 | 1.5 | 2.19 | 2.62 | 0.81 | 1.07 | 0.0695 | 2.89
GCTATTACTTGAAAGGGCAACCGAATGATTCTCG | 2.01 | 1.27 | 1.27 | 0.581 | 0.965 | 0.521 | -0.383 | -0.15
CGTTAAAGTTCAACTAAGGTAACGTAAAGCACGC | 4.09 | 5.55 | 6.33 | 4.8 | 4.25 | 5.26 | 1.68 | 3.94
CGTCTAAGGTCAATGCTAGGTCAGTGAAAGCATT | 5.09 | 7.91 | 7.34 | 3.82 | 6.12 | 4.67 | 4.42 | 3.13
CCGAGTAGGTCATGGGGCATTCAGGCAACGGTGA | 3.25 | 4.34 | 4.44 | 0.881 | 3.87 | 2.45 | 0.499 | 0.642
ATCGAAACGTCGAGGTGAGTATAGAGAAAGGGAA | -0.0564 | 0.238 | 0.317 | -0.787 | 0.266 | 1.03 | -0.0731 | -0.175

Sequence | PBM binding z-score [1] | PBM binding z-score [2] | PBM binding z-score [3] | PBM binding z-score [4] | PBM binding z-score [5] | PBM binding z-score [6] | PBM binding z-score [7] | PBM binding z-score [8]
CCGAGTAGGTTATGGGGCATACAGGCAACGGTGA | 0.844 | 0.575 | 0.725 | -0.471 | 0.691 | 0.28 | -0.0646 | 0.0894
ACTACCAGGCCAAGGGTCACTCAAGATTAGTCCG | 4.07 | 4.15 | 3.87 | 0.629 | 4.2 | 3.3 | 1.15 | 2.13
ACTAGGAGGCCAAGTTTGGGTCACTCAAACAAAG | 2.66 | 3.46 | 2.56 | 0.0297 | 1.08 | 2.74 | 1 | 0.935
CGAACTAGGTCATTGACAGGACAGTCAATAGTAA | 2.6 | 4.51 | 4.14 | 2.45 | 2.29 | 2.83 | 0.652 | 1.07
CGTCCAAGATCATAGGAGGTCAGTGAAGACAGAT | 3.26 | 2.22 | 2.22 | 0.36 | 2.03 | 3.98 | 0.538 | 1.21
ACCATTAGTTGAGACGAGGGCAACCGATAGGTTG | 1.3 | 0.676 | 0.629 | 0.383 | 0.669 | 2.63 | 0.525 | 1.04
CCTCGCAGGACAGAAGGTCAGAGCTGTCCGCTTT | 3.34 | 2.74 | 2.61 | 0.371 | 1.74 | 1.58 | 0.0874 | 0.0556
CCTAGTTGGTCAAGGTCGCACACGCTATAGGTAC | 2.39 | 1.87 | 2.27 | 0.634 | 1.83 | 2.64 | 1.75 | 2.3
CCGACTGGGGGATAAGGTTACCATAAGCCAGCCC | 1.05 | 1.12 | 0.756 | -0.00884 | 1.21 | 2.51 | 2.11 | 0.491
TCAGCTAGGTCAGTTGGTCAGCTAACGAGCTGCC | 2.61 | 2.79 | 3.45 | 0.986 | 0.749 | 0.928 | -0.339 | -0.91
TCGAGTAGGTTCCCAATGGGGCATTCAGCTTTCT | -0.191 | -0.766 | -0.954 | 0.269 | -0.493 | -0.435 | -0.628 | -1.15
ATATGTAGGTTAAGGGTCTTTCAGGTTGGTTCGC | 1.78 | 1 | 0.853 | 0.724 | 1.96 | 1.54 | 1.44 | 1.64
CTACCAAGGTGAACAAGTTCGTTGATTACTATTC | 1.3 | 0.877 | 1.02 | 2.17 | 0.747 | 1.9 | 0.959 | 3.6
ACTAGCAGGCCAAGTTTGGTTCACTCAAACAAAG | 0.338 | 0.163 | 0.218 | 0.0733 | -0.193 | 0.405 | -0.294 | 0.338
CCTACTGGGCCAAAGGTCGTTGATTCCAATGCTC | 2.03 | 2.66 | 1.07 | 0.474 | 2.82 | 1.5 | 0.0932 | 0.435
CGAACTAGGTCATGCAGGACAGTGAATACATTGA | 2.8 | 3.87 | 4.66 | 1.87 | 2.67 | 2.96 | 1.35 | 1.31
GATACAGGGTCAGCTCGAGGCCAGAGTATGGAAA | 3.45 | 6.05 | 4.74 | 1.23 | 4.4 | 3.83 | 0.628 | 0.917
TCTCGGAGGACACGAAAGGTCCGAGCTCGACATC | 0.997 | 0.805 | 1.35 | 0.605 | 0.384 | 1.62 | 0.526 | 0.0895
AATACAGGGTCATCGTATGCCAGAGTACGCACAG | 3.1 | 5.61 | 4.95 | 3.42 | 6.33 | 3.67 | 1.21 | 3.64

Sequence | PBM binding z-score [1] | PBM binding z-score [2] | PBM binding z-score [3] | PBM binding z-score [4] | PBM binding z-score [5] | PBM binding z-score [6] | PBM binding z-score [7] | PBM binding z-score [8]
TCTAGCAGGTCAGAGGGTCACTCAAGAGGTACGG | 4.51 | 5.64 | 5.13 | 0.85 | 5.09 | 3.03 | 0.408 | 1.72
CCTTACGGGTCACTCCAGTTTATAGCATCGGAGT | 2.7 | 4.06 | 4.22 | 1.78 | 3.83 | 4.11 | 0.161 | 2.06
AGAGCGAGGGCACGCTGAGTTGATAGCAGAGTAG | 1 | 1.76 | 1.96 | 1.28 | 1.06 | 1.51 | -0.183 | 1.48
ATATGTAGGTTAAGGGTTATTCAGGTTGGTTCGC | 1.91 | 2.11 | 1.34 | 0.963 | 2.75 | 2.37 | 1.52 | 1.83
TCATATAGGTAATATAGGTGAAAGTCGGCATCTA | 0.281 | 0.454 | 0.522 | 1.2 | 0.79 | 0.364 | -0.347 | 0.0956
CAAACTAGGTAAAAGGTCAAAGTCGAGCCAACCA | 4.69 | 6.32 | 5.16 | 1.67 | 7.54 | 4.01 | 1.07 | 2.02
CGTCAAAGTTCAACTAAGGTAACGTTAAGCACGC | 4.42 | 6.02 | 6.57 | 4.55 | 5.24 | 5.42 | 2.19 | 4.26
ACTGGCAGGCCAAGTTTGGGTCACTCAAACAAAG | 2.35 | 2.51 | 1.97 | -0.557 | 0.925 | 2.56 | 1.14 | -0.0755
CGTCAAAGTTCCACTAAGGTAACGTAAAGCACGC | 0.376 | 0.418 | 0.398 | 0.475 | 0.357 | 4.02 | 1.69 | 0.238
CCTACTTGGCCACGAAAGGTCATTGATTCAGTGA | 4.61 | 4.77 | 4.41 | 1.36 | 5.16 | 3.44 | 1.3 | 2.78
GCTAGCAGGGCATTTGGGTCACTCAATGACGGGC | 1.89 | 1.32 | 1.26 | 0.672 | 1.16 | 2.07 | 0.291 | 0.573
CATACAGGGTCAGCTAGGCCTGAGTAGGGACGGC | 2.93 | 4.26 | 4.49 | 1.02 | 4.15 | 2.71 | 0.977 | 0.628
CGTCCAAGGTTAAAGGTCAGTGAAGAGATGACGG | 4.52 | 6.38 | 5.4 | 2.09 | 8.31 | 3.84 | 0.929 | 1.46
TCTTGTAGATCAACAGGCGGTTAAGAAAGATCGA | -0.586 | 0.0814 | -0.187 | 0.904 | 0.0872 | -0.136 | -0.273 | -0.602
TCATATAGGTAAACAGGTGAAAGGCCGTAAGTTA | 1.29 | 0.793 | 0.375 | 1.61 | 1.2 | 0.682 | 0.262 | 0.499
CGAACTAGATCATTGACAGGACAGTGAATAGTAA | 0.278 | 0.201 | 0.25 | 0.0168 | 0.337 | 0.239 | 0.557 | 0.205
AGAACGAGGGCACGCTGAGATGATAGCAGAGTAG | 1.2 | 1.91 | 2.21 | 1.8 | 1.41 | 1.48 | -0.0737 | 0.452
CCTACTGGGCCAAAAAGATCATTGATGCCGATAA | -0.443 | -0.189 | 0.104 | -0.443 | -0.145 | -0.348 | -0.71 | -0.266
TCATATAGGTAAAGGTGAAAGCCGAACGATATGA | 1.16 | 1.44 | 1.18 | 0.508 | 1.93 | 1.47 | -0.707 | -0.196

Reference: the supplement of paper PMC6555819
